Values joined by “and” are separate entries in the source; they are usually repeats but may differ in a detail not shown here. Identical values can stand only once. Results filed as inconclusive are left out. Entries that show only a call come without a potency. A structure can be active in one record and inactive in another. Active and inactive are the calls of the source. Unless noted, calls come from the whole dose curve; as a rule, active = well fitted curve in the direction sought with a large enough effect in the repeat runs; inconclusive = weak or mixed curves; inactive = no such curve, though single readings can be large; an effect the other way counts as inactive or inconclusive.
Assays:
[1] = qHTS assay to identify small molecule antagonists of the glucocorticoid receptor (GR) signaling pathway - cell viability counter screen (AID 720693); note: nearly all actives have a fitted effect of over 55% in size
[2] = qHTS assay for identifying genotoxic compounds that show differential cytotoxicity against isogenic chicken DT40 cell lines with known DNA damage response pathways - wild type cell line (AID 743012); note: nearly all actives have a fitted effect of over 60% in size; note: potency is the fitted concentration of half-maximal effect
Procedure, shortened: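 300 wt DT40 cells/well; cpd (DMSO) pintool-transferred after ~0.5 h at 37 C/5% CO2; 40 h incubation; CellTiter-Glo added, 30 min RT; luminescence read.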

[3] = qHTS assay for identifying genotoxic compounds that show differential cytotoxicity against isogenic chicken DT40 cell lines with known DNA damage response pathways - Rev3 mutant cell line (AID 743014); note: nearly all actives have a fitted effect of over 55% in size; note: potency is the fitted concentration of half-maximal effect
[4] = qHTS assay for identifying genotoxic compounds that show differential cytotoxicity against isogenic chicken DT40 cell lines with known DNA damage response pathways - Rad54/Ku70 mutant cell line (AID 743015); note: nearly all actives have a fitted effect of over 60% in size; note: potency is the fitted concentration of half-maximal effect
[5] = qHTS assay to identify small molecule antagonists of the androgen receptor (AR) signaling pathway - cell viability counter screen (AID 743033; note: nearly all actives have a fitted effect of over 45% in size; note: potency is the fitted concentration of half-maximal effect)
[6] = qHTS assay to identify small molecule antagonists of the androgen receptor (AR) signaling pathway using the MDA cell line - cell viability counter screen (AID 743041; note: nearly all actives have a fitted effect of over 45% in size)
Procedure, shortened: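 Compound exposure lasted 16 h at 37C in MDA-kb2 AR-luc cells stimulated with R1881. Protease-based CellTiter-Fluor reagent was applied for the final 30 min and fluorescence measured.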

[7] = target: Androgen receptor (Homo sapiens) (UniProt P10275); assay: qHTS assay to identify small molecule antagonists of the androgen receptor (AR) signaling pathway (AID 743035; active = well fitted inhibition curve with a large enough effect in the signal ratio in the repeat runs, not every such curve was filed as active; the % refers to the signal ratio)
Chain of Androgen receptor (Homo sapiens) (P10275 whole entry, looked up): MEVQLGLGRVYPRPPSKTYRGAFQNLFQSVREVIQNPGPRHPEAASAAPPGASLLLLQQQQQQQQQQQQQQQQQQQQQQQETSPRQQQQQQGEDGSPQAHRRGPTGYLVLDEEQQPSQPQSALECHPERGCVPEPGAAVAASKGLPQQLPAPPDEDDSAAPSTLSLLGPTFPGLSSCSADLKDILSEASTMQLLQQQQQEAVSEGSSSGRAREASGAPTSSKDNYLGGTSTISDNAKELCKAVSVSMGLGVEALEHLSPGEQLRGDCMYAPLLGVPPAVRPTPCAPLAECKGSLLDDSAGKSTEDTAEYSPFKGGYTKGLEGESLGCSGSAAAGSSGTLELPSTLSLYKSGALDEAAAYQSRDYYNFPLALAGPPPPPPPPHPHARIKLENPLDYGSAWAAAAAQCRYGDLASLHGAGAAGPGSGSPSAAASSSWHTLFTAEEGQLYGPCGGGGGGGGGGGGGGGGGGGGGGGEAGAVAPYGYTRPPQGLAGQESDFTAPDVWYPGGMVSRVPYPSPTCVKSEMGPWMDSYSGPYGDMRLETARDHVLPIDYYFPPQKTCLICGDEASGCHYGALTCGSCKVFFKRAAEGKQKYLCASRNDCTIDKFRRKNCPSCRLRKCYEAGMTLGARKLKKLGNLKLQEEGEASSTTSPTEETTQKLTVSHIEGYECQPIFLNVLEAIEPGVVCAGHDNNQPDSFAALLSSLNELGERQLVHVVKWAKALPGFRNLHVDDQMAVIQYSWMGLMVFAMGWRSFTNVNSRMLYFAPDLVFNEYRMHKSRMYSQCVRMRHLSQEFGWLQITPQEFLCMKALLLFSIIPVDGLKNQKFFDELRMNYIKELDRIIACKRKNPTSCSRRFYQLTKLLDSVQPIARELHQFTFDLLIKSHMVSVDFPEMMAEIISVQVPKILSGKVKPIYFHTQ
Procedure, shortened: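 In this cell-based reporter screen, compounds were tested in concentration series against R1881-activated HEK293 cells expressing beta-lactamase under UAS control; after 16 h at 37C, FRET substrate was added and fluorescence read 2 h later.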

[8] = target: Androgen receptor (Homo sapiens) (UniProt P10275); assay: qHTS assay to identify small molecule agonists of the androgen receptor (AR) signaling pathway (AID 743036; active = well fitted activation curve with a large enough effect in the signal ratio in the repeat runs, with a control signal flat, not every such curve was filed as active; the % refers to the signal ratio)
Procedure, shortened: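 Fluorescence from a beta-lactamase FRET substrate served as read-out in AR-UAS-bla GripTite HEK293 cells. Cells were treated with DMSO-dissolved compounds for 16 h at 37C, then with LiveBLAzer B/G substrate for 2 h at room temperature.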

[9] = target: Androgen receptor (Homo sapiens) (UniProt P10275); assay: qHTS assay to identify small molecule agonists of the androgen receptor (AR) signaling pathway using the MDA cell line (AID 743040; note: nearly all actives have a fitted effect of over 20% in size)
Procedure, shortened: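 Testing was done with the MDA-kb2 AR-luc line, a human breast carcinoma stably transfected with MMTV-luciferase containing AR and GR response elements. Cells were exposed 16 h at 37C before ONE-Glo luminescence detection.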

[10] = target: Androgen receptor (Homo sapiens) (UniProt P10275); assay: qHTS assay to identify small molecule antagonists of the androgen receptor (AR) signaling pathway using the MDA cell line (AID 743042; note: nearly all actives have a fitted effect of over 55% in size)
Procedure, shortened: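 MDA-kb2 breast carcinoma cells carrying MMTV-luciferase (AR/GR responsive) were co-treated with compounds and the agonist R1881 for 16 h at 37C. Inhibition read as ONE-Glo luminescence; CellTiter-Fluor fluorescence measured in parallel for cytotoxicity.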

Compound	outcome [1]	Potency [2]	Potency [3]	Potency [4]	Potency [5]	Potency [6]	outcome [7]	Potency [8]	Potency [9]	outcome [10]
O=C(O)c1ccc(C(=O)O)cc1	inactive	inactive	inactive	inactive	inactive	inactive	–	–	–	–
Cc1ccc(S(N)(=O)=O)cc1	inactive	inactive	inactive	inactive	inactive	inactive	–	–	–	–
Cc1cc(C)c(C)cc1C	inactive	inactive	inactive	inactive	inactive	inactive	–	–	–	–
CCCCCOC(C)=O	inactive	inactive	inactive and 68.6 µM (active)	inactive	inactive	inactive	–	–	–	–
CC(C)CC(=O)CC(C)C	inactive	inactive	inactive	inactive	inactive	inactive	–	–	–	–
CCOC(=O)NNc1nncc2ccccc12	inactive	inactive	inactive	inactive	inactive	inactive	–	–	–	–
C/C=C1/CC2C=CC1C2 (centres undefined)	inactive	inactive	inactive	inactive	inactive	inactive	–	–	–	–
O=c1[nH]c(=O)n([C@H]2CCCO2)cc1F	inactive	inactive	inactive	inactive	inactive	inactive	–	–	–	–
CCCCCCCCCCCCCCO	inactive	inactive	inactive	inactive	inactive	inactive	–	–	–	–
CN(C)CCOCCN(C)C	inactive	inactive	inactive	–	inactive	–	–	–	–	–
CCc1ccc(CCOc2ccc(CC3SC(=O)NC3=O)cc2)nc1 (centres undefined)	inactive	inactive and 68.6 µM (active)	inactive and 68.6 µM (active)	11.9 µM (active) and 61.1 µM (active)	inactive	inactive	–	–	–	–
CN(C)CCCN	inactive	inactive	inactive	–	inactive	–	–	–	–	–
Cc1cccnc1	inactive	inactive	inactive	–	inactive	–	–	–	–	–
O=C(Oc1ccccc1)c1ccccc1	inactive	inactive	inactive	inactive	inactive	inactive	–	–	–	–
CCCCOC(=O)COc1ccc(Cl)cc1Cl	inactive	inactive	inactive	–	inactive	–	–	–	–	–
C=CCNC(N)=S	inactive	inactive	inactive	–	inactive	inactive	–	–	–	–
C=C(C)C(=O)Nc1ccc(Cl)c(Cl)c1	inactive	inactive	inactive	–	–	inactive	–	–	–	–
O=C(O)CC(C(=O)O)C(CC(=O)O)C(=O)O (centres undefined)	inactive	inactive	inactive	–	inactive	inactive	–	–	–	–
O=S(=O)(O)c1ccc2ccccc2c1	inactive	inactive and 54.6 µM (active)	inactive and 43.4 µM (active)	–	inactive	inactive	–	–	–	–
CC(C)c1ccc(S(=O)(=O)O)cc1	inactive	inactive	inactive	–	inactive	inactive	–	–	–	–
O=C(O)c1cc(=O)c2c(OCC(O)COc3cccc4oc(C(=O)O)cc(=O)c34)cccc2o1	inactive	inactive	inactive	–	inactive	inactive	–	–	–	–
Cc1cnc(C(=O)NCCc2ccc(S(=O)(=O)NC(=O)NC3CCCCC3)cc2)cn1	inactive	–	–	–	inactive	–	–	–	–	–
COCCCOc1ccnc(CS(=O)c2nc3ccccc3[nH]2)c1C (centres undefined)	inactive	23.7 µM (active) and 15.3 µM (active)	29.8 µM (active) and 24.2 µM (active)	–	inactive	inactive	–	–	–	–
O=C=NCCCCCCN=C=O	inactive	inactive	inactive	–	inactive	inactive	–	–	–	–
CC(O)COCC(C)O (centres undefined)	inactive	inactive	inactive	–	inactive	inactive	–	–	–	–
CCN(CC)c1ccc(C(=O)c2ccccc2C(=O)O)c(O)c1	inactive	–	inactive	inactive	inactive	inactive	–	–	–	–
COc1ccc(Cl)cc1C(=O)NCCc1ccc(S(=O)(=O)NC(=O)NC2CCCCC2)cc1	inactive	–	inactive	–	inactive	inactive	–	–	–	–

Compound	outcome [1]	Potency [2]	Potency [3]	Potency [4]	Potency [5]	Potency [6]	outcome [7]	Potency [8]	Potency [9]	outcome [10]
CC[C@H](C)C(=O)O[C@H]1C[C@@H](C)C=C2C=C[C@H](C)[C@H](CC[C@@H]3C[C@@H](O)CC(=O)O3)[C@H]21	inactive	53.1 nM (active) and 5.52 µM (active) and 682 nM (active)	8.4 nM (active) and 391 nM (active) and 3.8 nM (active)	–	31.3 µM (active) and inactive	inactive	–	–	–	–
FC(F)(F)c1ccc(Cl)c(Cl)c1	inactive	inactive	inactive	–	inactive	–	inactive	inactive	inactive	inactive
CCCSc1ccc2nc(NC(=O)OC)[nH]c2c1	inactive	227 nM (active) and 1.09 µM (active)	359 nM (active) and 969 nM (active)	–	inactive	inactive	–	–	–	–
CC1CCC(C(C)C)C(O)C1 (centres undefined)	inactive	inactive	inactive	–	inactive	–	inactive	inactive	inactive	inactive
OCC(CO)(CBr)CBr	inactive	inactive	inactive	–	inactive	inactive	–	–	–	–
O=C(O)c1cc(O)c(O)c(O)c1	inactive	26.6 µM (active) and 30.9 µM (active)	26.6 µM (active) and 24.6 µM (active)	–	inactive	inactive	–	–	–	–
O=C(OCCOCCOC(=O)c1ccccc1)c1ccccc1	inactive	inactive	–	–	inactive	inactive	–	–	–	–
OC[C@H]1O[C@@](CO)(O[C@H]2O[C@H](CO)[C@@H](O)[C@H](O)[C@H]2O)[C@@H](O)[C@@H]1O	inactive	inactive	inactive	–	inactive	inactive	–	–	–	–
COc1ccc(Nc2ccccc2)c(C)c1	inactive	inactive	inactive	–	inactive	inactive	–	–	–	–
COc1ccc2cc([C@H](C)C(=O)O)ccc2c1	inactive	–	–	–	inactive	inactive	–	–	–	–
C#C[C@]1(O)CC[C@H]2[C@@H]3CCC4=CC(=O)CC[C@@H]4[C@H]3CC[C@@]21C	–	inactive and 30.6 µM (active)	inactive and 27.3 µM (active)	27.3 µM (active)	inactive	inactive	–	–	–	–
O=c1[nH]c(=O)n([C@H]2C[C@H](O)[C@@H](CO)O2)cc1Br	inactive	inactive	–	11.9 µM (active) and 24.7 µM (active)	inactive	inactive	–	–	–	–
CCCCC(CC)CO (centres undefined)	inactive	inactive	inactive	–	inactive	inactive	–	–	–	–
C=CCOC(=O)c1ccccc1C(=O)OCC=C	inactive	inactive	–	–	inactive	–	–	–	–	–
C#CCN(C)Cc1ccccc1	inactive	inactive	inactive	–	inactive	inactive	–	–	–	–
CC(=O)CC(=O)Nc1ccccc1C	inactive	inactive	inactive	–	inactive	inactive	–	–	–	–
CC1=C(C)S(=O)(=O)CCS1(=O)=O	inactive	–	68.6 µM (active)	60 µM (active) and 61.1 µM (active)	inactive	inactive	inactive	inactive	inactive	–
O=c1[nH]nnc2ccccc12	inactive	inactive	inactive	–	inactive	inactive	–	–	–	–
CSCCC=O	inactive	inactive	–	–	inactive	inactive	–	–	–	–
Nc1cc([N+](=O)[O-])ccc1O	inactive	inactive	inactive	–	inactive	–	–	inactive	inactive	inactive
CCCCCCCCCCCCOCCO	inactive	–	–	inactive	–	inactive	–	inactive	inactive	inactive
CCCCCCCCCCCCS	inactive	inactive	inactive	–	inactive	inactive	–	–	–	–
CCCCCCCCCCCCc1ccccc1	inactive	inactive	inactive	–	inactive	inactive	–	–	–	–
NNc1nncc2ccccc12	inactive	–	–	–	21.9 µM (active)	–	–	–	–	–
COS(C)(=O)=O	inactive	inactive	inactive	–	inactive	inactive	–	–	–	–
c1ccc2c(c1)ccc1ccccc12	inactive	–	68.6 µM (active)	30.6 µM (active)	–	–	inactive	inactive	inactive	inactive
CCCCC(CC)COC(=O)CCCCC(=O)OCC(CC)CCCC (centres undefined)	inactive	–	–	–	inactive	–	–	–	–	–

— PubChem BioAssay (Tox21)
